The source of these data is PMC5540273 (PLoS ONE, 2017).

Some test systems named below: INSR; IRAK1; IRAK3; IRAK4; ITK; KIT-autoinhibited; KIT; LATS1; LATS2; LCK; LIMK1; LIMK2.
What all share (conditions): concentration: 1 μM, replicates: in singlicate; n = 1
For test [1], the system named is JAK1(JH1domain-catalytic).
Test [2] relates to JAK1(JH2domain-pseudokinase).
For test [3], the system named is JAK2(JH1domain-catalytic).
Test [4] has as its system JAK3(JH1domain-catalytic).
The next test concerns T1, JNK1.
T1 construct: gene MAPK8

A further test concerns T2, JNK2.
T2 construct: gene MAPK9

In the next test the test system is T3, JNK3.
T3 construct: gene MAPK10

For a further test, the system named is T4, LKB1.
T4 construct: gene STK11
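Note: KINOMEscan kinase panel screen.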

Take `Cc1ccccc1COc1cc(-n2cnc3cc(Cl)ccc32)sc1C(N)=O` [GW813349]: the “%Inh” value worked out at 3% in the test on INSR; 22% with IRAK1; 3% in the test with IRAK3; 17% with IRAK4; 13% in the test on ITK; 0% in test [1]. For the same molecule, the “%Inh” value in test [2] was found to be 20%; in test [3] it was 17%; in test [4] it was 0%; with JNK1, 24%; in the test with JNK2, 0%; in the test on JNK3 it was 0%. The “%Inh” value with KIT-autoinhibited came to 0%; in the test on KIT, 0%; in the test on LATS1, 0%; in the test on LATS2, 61%; in the test on LCK, 0%; in the test with LIMK1, 0%. Also, the “%Inh” value with LIMK2 stood at 13%; in the test with LKB1, 0%.

As for `OCCCNc1nccc(-c2c(-c3cccc(C(F)(F)F)c3)nn3cc(C(F)(F)F)ccc23)n1` [GW630813], the “%Inh” value was 0% with INSR; 29% in the test on IRAK1; 0% in the test with IRAK3; 2% with IRAK4; 0% in the test with ITK; 14% in test [1]. Moreover, the “%Inh” value is reported as 0% in test [2]; 0% in [3]; 0% in test [4]; 0% in the test on JNK1; 13% in the test with JNK2; 15% with JNK3. Also, the “%Inh” value in the test with KIT-autoinhibited was 13%; in the test with KIT, 2%; in the test on LATS1, 0%; with LATS2, 0%; in the test with LCK it was 0%; in the test with LIMK1, 0%. The “%Inh” value with LIMK2 stood at 12%; in the test on LKB1, 16%.

Regarding `O=C(NCCNc1ccnc(Nc2ccc(F)cc2)n1)Nc1ccc2c(c1)OCO2` [GSK1379882], the “%Inh” value was found to be 7% with INSR; 16% in the test on IRAK1; 7% with IRAK3; 0% in the test with IRAK4; 9% with ITK; 12% in test [1]. The “%Inh” value in test [2] was found to be 3%; in [3], 100%; in [4] it was 0%; in the test with JNK1 it was 22%; in the test with JNK2, 10%; with JNK3 it was 3%. Moreover, the “%Inh” value in the test on KIT-autoinhibited is given as 0%; in the test with KIT, 34%; in the test on LATS1, 0%; in the test on LATS2, 17%; with LCK, 0%; in the test with LIMK1, 0%. Besides, the “%Inh” value is 0% in the test on LIMK2 and 25% in the test on LKB1.

As to `COc1ccc(-c2cc3c(C)nc(N)nc3n([C@H]3CC[C@H](O)CC3)c2=O)cn1`, the “%Inh” value (with INSR; with IRAK1; with IRAK3; in the test with IRAK4; with ITK; in test [1]) was 0% throughout. The “%Inh” value (in test [2]; in [3]; in [4]; in the test on JNK1; with JNK2; with JNK3) was 0% throughout. The “%Inh” value in the test on KIT-autoinhibited was 0%; with KIT, 0%; in the test on LATS1, 0%; in the test with LATS2, 7%; in the test on LCK it was 0%; in the test on LIMK1, 0%. Besides, the “%Inh” value in the test on LIMK2 and in the test on LKB1 was 0% in each case.

`Cc1ccc(Oc2ccc(Nc3ncnc4cc[nH]c34)cc2C)cn1`: the “%Inh” value was found to be 11% in the test with INSR; 6% in the test on IRAK1; 16% in the test with IRAK3; 0% in the test on IRAK4; 0% with ITK; 0% in test [1]. Further, the “%Inh” value is given as 24% in test [2]; 18% in test [3]; 0% in test [4]; 43% with JNK1; 44% with JNK2; 57% in the test with JNK3. The “%Inh” value with KIT-autoinhibited amounted to 12%; in the test on KIT, 16%; in the test on LATS1, 26%; in the test on LATS2, 44%; with LCK, 3%; with LIMK1 it was 4%. Moreover, the “%Inh” value in the test with LIMK2 stood at 0%; with LKB1, 11%.

As to `Cc1nnc(-c2ccc(C)c(-c3ccc(C(=O)O)cc3)c2)o1` [GW608005], the “%Inh” value in the test on INSR is 0%; with IRAK1, 0%; in the test on IRAK3, 0%; in the test with IRAK4 it was 13%; in the test with ITK it was 4%; in [1] it was 3%. Also, the “%Inh” value in [2] amounted to 0%; in test [3], 24%; in [4], 0%; with JNK1, 1%; with JNK2 it was 0%; in the test with JNK3, 0%. Further, the “%Inh” value is given as 0% in the test on KIT-autoinhibited; 0% in the test with KIT; 0% with LATS1; 0% in the test with LATS2; 0% with LCK; 4% in the test on LIMK1. The “%Inh” value in the test with LIMK2 was determined as 0%; in the test with LKB1 it was 5%.

Take `CCC(=O)c1c(-c2ccccc2)c2cc(Cl)ccc2c(=O)n1Cc1cc(S(C)(=O)=O)n(CC(F)F)n1`: the “%Inh” value is 0% in the test with INSR; 26% in the test on IRAK1; 0% in the test with IRAK3; 27% in the test on IRAK4; 0% in the test with ITK; 2% in [1]. In addition, the “%Inh” value in [2] was 0%; in test [3], 0%; in test [4], 0%; in the test with JNK1, 99.1%; in the test with JNK2, 99.4%; in the test with JNK3, 99.4%. Further, the “%Inh” value in the test with KIT-autoinhibited is listed as 0%; in the test with KIT, 5%; in the test with LATS1, 0%; with LATS2 it was 0%; in the test on LCK, 0%; with LIMK1, 0%. The “%Inh” value in the test with LIMK2 and in the test on LKB1 was 0% throughout.

`COc1cc2ncn(-c3cc(OCCCc4ccccc4)c(C(N)=O)s3)c2cc1OC` [GSK205189]: the “%Inh” value in the test on INSR was 13%; with IRAK1, 0%; with IRAK3, 7%; in the test with IRAK4, 0%; in the test on ITK, 5%; in [1] it was 0%. The “%Inh” value came to 0% in test [2]; 1% in [3]; 0% in test [4]; 15% with JNK1; 21% in the test on JNK2; 12% in the test with JNK3. For the same molecule, the “%Inh” value in the test on KIT-autoinhibited is given as 0%; in the test with KIT, 13%; in the test with LATS1, 0%; in the test on LATS2, 15%; with LCK, 16%; in the test with LIMK1 it was 0%. The “%Inh” value in the test on LIMK2 and with LKB1 was 0% throughout.

For the molecule `Nc1ncnc2c1ncn2-c1ccc(Cl)cc1` [AH2635], the “%Inh” value in the test with INSR is listed as 0%; in the test on IRAK1 it was 17%; with IRAK3, 0%; in the test with IRAK4, 0%; with ITK, 0%; in [1], 2%. The “%Inh” value in test [2] was found to be 0%; in test [3], 4%; in [4], 0%; with JNK1, 0%; with JNK2, 0%; in the test with JNK3, 0%. The “%Inh” value is listed as 0% in the test with KIT-autoinhibited; 65% in the test on KIT; 0% with LATS1; 24% with LATS2; 24% with LCK; 0% in the test with LIMK1. The entries for the “%Inh” value in the test with LIMK2 and in the test on LKB1 were 6% and 10%, respectively.

Turning to `CCC(=O)c1c(-c2ccccc2)c2cc(Cl)ccc2c(=O)n1Cc1cc(S(C)(=O)=O)n(CC(N)=O)n1`, the “%Inh” value (in the test with INSR; in the test on IRAK1; with IRAK3; in the test on IRAK4; with ITK; in test [1]) was 0% in each case. Besides, the “%Inh” value in test [2] turned out to be 51%; in [3], 0%; in test [4], 0%; in the test with JNK1, 99%; in the test on JNK2 it was 99%; in the test with JNK3 it was 99.2%. Moreover, the “%Inh” value with KIT-autoinhibited came to 4%; in the test on KIT, 6%; in the test with LATS1, 0%; in the test on LATS2 it was 0%; with LCK, 3%; with LIMK1, 0%. The “%Inh” value with LIMK2 came to 0%; in the test with LKB1, 37%.

As for `Nc1ncnc2c1ncn2-c1cccc2ccccc12` [SKF-97184], the “%Inh” value with INSR is reported as 0%; in the test with IRAK1, 27%; in the test on IRAK3 it was 0%; in the test with IRAK4 it was 0%; in the test on ITK, 0%; in test [1], 1%. In addition, the “%Inh” value in test [2] is 33%; in test [3] it was 54%; in test [4] it was 19%; in the test on JNK1, 15%; with JNK2, 0%; in the test on JNK3, 0%. Also, the “%Inh” value amounted to 20% in the test on KIT-autoinhibited; 8% with KIT; 18% in the test with LATS1; 0% in the test with LATS2; 0% with LCK; 0% in the test with LIMK1. In addition, the “%Inh” value in the test with LIMK2 stood at 0%; in the test on LKB1 it was 92.8%.
